This passage reports Potency results from PubChem BioAssay (Tox21).

Records with an inconclusive call do not appear. Where a call stands in place of a potency, no number is given. Activity calls are given as the source filed them. Calls come from the whole dose curve; as a rule, active = well fitted activation curve with a large enough effect in the signal ratio in the repeat runs, with a control signal flat (not every such curve was filed as active); inconclusive = weak or mixed curves; inactive = flat fitted curve, though single readings scatter; the % refers to the signal ratio.

The test in a line: qHTS assay for small molecule activators of the heat shock response signaling pathway (AID 743210). The settings on record: HeLa HSE-bla reporter, beta-lactamase ratio, 5 h; series mostly up to 62.6 µM. An excerpt:
U.S. Tox21 Program National Center for Advancing Translational Sciences [NCATS] NIH Chemical Genomics Center [NCGC] U.S. Environmental Protection Agency [EPA] National Institutes of Environmental Health Sciences [NIEHS] National Toxicology Program [NTP] U.S. Food and Drug Administration [FDA] Tox21 Assay Overview: Various chemicals, environmental and physiological stress conditions may lead to the activation of heat shock response/ unfolded protein response (HSR/UPR). There are three heat shock transcription factors (HSFs) (HSF-1, -2, and -4) mediating transcriptional regulation of the human HSR. To identify the compounds that activate HSR signaling, HSE-bla HeLa cell line (Invitrogen, Carlsbad, CA, USA) containing a beta-lactamase reporter gene under the control of the heat shock response elements was used to screen the Tox21 10K compound library.
Tox21 Assay Protocol Summary: The CellSensor HSE-bla HeLa cells (Invitrogen, Carlsbad, CA, USA) were dispensed at 1500 cells/6uL/well into 1536-well black wall/clear bottom plates using a Multidrop combi (Thermo Fisher Scientific, Waltham, MA) dispenser. After the assay plates were incubated at 37 C and 5% CO2 overnight, 23 nL of compounds dissolved in DMSO, positive controls or DMSO only was transferred to the assay plate by a Pintool station (Kalypsys, San Diego, CA). The plates were incubated at 37 C for 5 h. After 1 uL of LiveBLAzerTM B/G FRET substrate was added using a Flying Reagent Dispenser (Beckman Coulter, Indianapolis, IN, USA), the plates were incubated at room temperature for 2.5 h, and fluorescence intensity was measured by an Envision plate reader (PerkinElmer, Shelton, CT).
Background: Quantitative high-throughput screening tests each substance at several concentrations.
For the compound `Cc1cnc2c(C(=O)O)c(Cl)ccc2c1`, the Potency entry was “inactive”.

As to `CC(=O)C(Cl)C(=O)N(C)C` (stereo not given), the Potency entry is “inactive”.

As for `CSC(C)(C)/C=N/O`, the Potency entry is “inactive”.

Regarding `CCCCCON=O`, the Potency entry is “inactive”.

For the compound `CN/C(=N\[N+](=O)[O-])NCc1cnc(Cl)s1`, the Potency entry is “inactive”.

With `Brc1cccc(-c2ccccc2)c1`, the Potency entry is “inactive”.

For `CC(Cc1ccc2c(c1)OCO2)NO` (stereo not given), the Potency result was “inactive”.

With `CNC(C)(C)Cc1ccccc1`, the Potency result is “inactive”.

On to `CCC1(CC)C(=O)N=C(O)NC1=O`, for which the Potency entry was “inactive”.

Consider `O=c1[nH]c(Cl)c(Cl)cc1Cl`, for which the Potency result was “inactive”.

For the compound `OCC(Br)CBr` (stereo not given), the Potency entry was “inactive”.

In the case of `ClSC(Cl)(Cl)Cl`, the Potency entry is “inactive”.

With `C=CCBr`, the Potency result was “inactive”.

Regarding `N#CCCl`, the Potency result is “inactive”.

On to `CC(Cc1ccccc1)N(C)Cc1ccco1` (stereo not given), for which the Potency entry is “inactive”.

Take `O=[N+]([O-])c1ccccc1-c1ccccc1`: the Potency result is “inactive”.

As for `COP(=S)(OC)Oc1nc(Cl)c(Cl)cc1Cl`, the Potency entry is “inactive”.

On to `[Cl-].[Cl-].[Cl-].[Yb+3]`, for which the Potency entry was “inactive”.

`COc1ccc(Cc2nccc3cc(OC)c(OC)cc23)cc1OC`: the Potency entry is “inactive”.

For `CNC(=O)O/N=C(\C)C(C)S(C)(=O)=O` (stereo not given), the Potency entry is “inactive”.

Turning to `CN1[C@@H]2CC[C@H]1CC(O)C2` (stereo not given in full), the Potency result is “inactive”.

For `CCOP(=S)(OCC)Oc1cc(C)nc(N(CC)CC)n1`, the Potency result is “inactive”.

Take `CC[C@]1(O)CC[C@H]2[C@@H]3CCC4=CCCC[C@@H]4[C@H]3CC[C@@]21C`: the Potency entry is “inactive”.

As to `COc1cnc(OC)n2nc(NS(=O)(=O)c3c(OCC(F)F)cccc3C(F)(F)F)nc12`, the Potency result is “inactive”.

For the compound `CC1=C2C[C@H]3[C@@H](CC=C4C[C@@H](O)CC[C@@]43C)[C@@H]2CC[C@]12O[C@@H]1C[C@H](C)CN[C@H]1[C@H]2C`, the Potency entry was “inactive”.

As to `CCOC(=O)Cc1ccccc1`, the Potency result was “inactive”.

Take `Nc1ccc(Cl)cc1C(=O)c1ccccc1F`: the Potency entry is “inactive”.

Take `C#CCO`: the Potency entry is “inactive”.

For the compound `COC(=O)C(C)N(C(=O)c1ccco1)c1c(C)cccc1C` (stereo not given), the Potency result was “inactive”.

`CN`: the Potency entry is “inactive”.

Turning to `O=c1[nH]c2cc(Cl)ccc2n1C1CCNCC1`, the Potency result is “inactive”.

Consider `Oc1ccc([C@H]2CNCc3c2ccc(O)c3O)cc1O`, for which the Potency entry was “inactive”.

Take `Cc1c([N+](=O)[O-])cc2c(c1[N+](=O)[O-])C(C)(C)CC2(C)C`: the Potency entry was “inactive”.

On to `Clc1ccc(C2(Cn3cncn3)OCCO2)c(Cl)c1`, for which the Potency result is “inactive”.

As for `C=Cc1cccc(CCl)c1`, the Potency entry is “inactive”.

As for `CCOP(=S)(NC(C)C)Oc1ccccc1C(=O)OC(C)C` (stereo not given), the Potency entry was “inactive”.

With `Nc1nc(N)c(N)c(N)n1`, the Potency result is “inactive”.

Regarding `O=C(CCCCl)c1ccc(F)cc1`, the Potency result was “inactive”.

Take `O=NN(CCO)CCO`: the Potency result is “inactive”.

Regarding `C=CCOC(=O)c1ccccc1N`, the Potency result was “inactive”.
